D3 ag – activates the human D3 dopamine receptor; P35462; D3R DiscoveRx beta-arrestin cells, luminescence, 90 min; max activation, %; actives 0.58% (n = 410,000); AID 652048; in the data active = max activation above about 30%; note: 0% is about no effect
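Agonist mode: compounds and dopamine controls were applied to plated cells for 90 min at 37 degrees C after an overnight attachment at 1500 cells/well. Luminescent read-out followed 30 - 60 minutes at room temperature with DiscoveRx detection reagent.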
DT40 TDP1 CPT – DT40-hTDP1 cell growth loss with CPT; chicken DT40 Tdp1-/-;hTDP1 cells + 20 nM CPT, ATP luminescence, 48 h; Potency, µM (top dose mostly 46.2 µM), inactives show at the top dose activity change, negative = growth inhibition, usual class: inhibitors; actives 12% (n = 420,000); AID 686979; note: potency is the fitted concentration of half-maximal effect; % is set by controls: 0 for no effect and ±100 for the full control effect; nearly all actives have a fitted effect of over 55% in size
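Chicken DT40 Tdp1-/- cells complemented with human TDP1, 400 cells/well, exposed to compounds plus 20 nM camptothecin for at least 48 h at 37 C; viability read as ATP content by CellTiter-Glo luminescence.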
IL-1B inflam inh – blocks inflammasome-driven IL-1 beta release; THP-1 LPS/ATP IL-1B secretion, AlphaLISA, 16 h; hits give low values; activity change, % at 57.5 µM; actives 4.7% (n = 360,000); in the data active = activity change below about -50%; inconclusive = mostly about -30% to -49%; note: % is set by controls: 0 for no effect and ±100 for the full control effect
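Secreted IL-1B measured by AlphaLISA bead assay after 16 h compound exposure of THP-1 cells; compounds (final up to 57.5 uM) added 1 h before LPS (250 ng/mL) and ATP (1.25 mM) stimulation; lower signal means less secretion.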
TDP1 cell noCPT – qHTS for Inhibitors of human tyrosyl-DNA phosphodiesterase 1 (TDP1): qHTS in cells in absence of CPT. DT40 Tdp1-/- hTDP1 cells, no CPT, ATP luminescence, 48 h. Potency, µM (top dose mostly 46.2 µM), for inactives: at the highest dose activity change, negative = growth inhibition, actives largely listed as inhibitors. actives 15% (n = 420,000). AID 686978, 2013; note: potency is the fitted concentration of half-maximal effect; % is set by controls: 0 for no effect and ±100 for the full control effect; nearly all actives have a fitted effect of over 55% in size
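Stably hTDP1-transfected Tdp1-null chicken DT40 cells were treated with library compounds minus camptothecin and grown for at least 48 hr at 37 °C, after which cellular ATP was quantified by luminescence.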
ClpP mod – qHTS Assay for Activators of ClpP. Potency, µM (highest dose often 57.5 µM), inactives show at the highest dose activity change, negative = active. purified B. subtilis ClpP, FRET peptide cleavage, 20 min. actives 1.9% (n = 340,000); active = well fitted falling curve with a large enough effect; inconclusive = small, poorly fitted or top-dose-only effect; inactive = no such curve, though single readings can be large or run the other way; note: potency is the fitted concentration of half-maximal effect; the source files actives as falling curves though it sought activators and does not explain the sign; nearly all actives have a fitted effect of over 65% in size
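ClpP 10 microg/mL final, pH 8 Tris/KCl buffer with BSA, glycerol, Tween-20; compound pinned in; FRET-FV substrate; RT 20 min; Ex320/Em430; ΔFRET vs ADEP 5.8 microM, DMSO, no enzyme.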
D3 antag – blocks the human D3 dopamine receptor | D3R cells, DiscoveRx beta-arrestin luminescence, antagonist mode; hits give low values | max response, negative = inhibition, % | actives 2.5% (n = 360,000) | AID 652054; in the data active = max response below about -50%; inconclusive = no clear call, values can overlap the other calls; note: % is set by controls: 0 for no effect and ±100 for the full control effect
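Cells plated overnight at 1500 cells/well, then exposed to library compounds with dopamine controls for 90 minutes at 37 degrees C. DiscoveRx reagent added for 30–60 minutes at room temperature; luminescence read, quantitative HTS format.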
* = called active by the depositor. A selection: hits, their analogues and other compounds. The true share with any hit is near 21%. Unless noted, calls come from the whole dose curve; as a rule, active = well fitted inhibition curve with a large enough effect; inconclusive = small, poorly fitted or top-dose-only effect; inactive = flat fitted curve, though single readings scatter.

Screening CC(C)CN1C(=O)C(=Nc2cccnc2)c2ccccc21 returned D3 ag -8.6, DT40 TDP1 CPT 3.66µM*, IL-1B inflam inh 79.0, TDP1 cell noCPT 4.61µM*, ClpP mod -4.0% and D3 antag inconclusive.
Screening Cc1cnc(=O)[nH]c1SCc1ccc([N+](=O)[O-])cc1 returned D3 ag -1.1, DT40 TDP1 CPT -12.5%, IL-1B inflam inh -3.5, TDP1 cell noCPT -9.8%, ClpP mod 1.5% and D3 antag -2.4.
Screening CCCCOC(=O)Cn1c(=N)n(CCC)c2ccccc21 returned D3 ag -0.9, DT40 TDP1 CPT 0.3%, IL-1B inflam inh 30.6, TDP1 cell noCPT -9.1%, ClpP mod 0.2% and D3 antag 4.5.
Cc1ccccc1NC(=O)CN1CCC(C(=O)c2ccc3c(c2)OCCO3)CC1 was read as D3 ag -10.9, DT40 TDP1 CPT inconclusive, IL-1B inflam inh 13.5, TDP1 cell noCPT 18.4µM* and D3 antag -3.2.
CCC(=O)NC(c1ccc(C)cc1)c1ccc2cccnc2c1O (configuration not stated) was read as D3 ag 20.2, DT40 TDP1 CPT 4.11µM*, IL-1B inflam inh 141.7, TDP1 cell noCPT 4.61µM* and D3 antag -11.5.
Screening CCOc1c(Br)cc(CNc2ccc(N3CCN(C(C)=O)CC3)cc2)cc1OC returned D3 ag 1.6, DT40 TDP1 CPT 16.4µM*, IL-1B inflam inh inconclusive, TDP1 cell noCPT inconclusive, ClpP mod 1.9% and D3 antag 10.2.
O=C1NC[C@H](CCCCN2C[C@H](Cc3ccccc3)N(CCc3ccccc3)C(=O)C2=O)N(CC2CCCCC2)C1=O was read as D3 ag -5.1, DT40 TDP1 CPT -2.4%, IL-1B inflam inh 0.0, TDP1 cell noCPT -16.4%, ClpP mod 1.2% and D3 antag 0.0.
`Cc1nc(C)c(C(=O)Nc2ccccc2)s1` gave D3 ag -4.8, DT40 TDP1 CPT -1.4%, IL-1B inflam inh -17.2, TDP1 cell noCPT -20.0%, ClpP mod 0.5% and D3 antag 1.7.
Screening CCCC12CN3CC(C)(CN(C1)C3c1cn(CC)c3ccccc13)C2=O (configuration not stated) returned D3 ag -2.3, DT40 TDP1 CPT inconclusive, TDP1 cell noCPT inconclusive and ClpP mod -4.4%.
For Nc1ccc(C(=O)NC23CC4CC(CC(C4)C2)C3)cc1 the results were D3 ag 1.3, DT40 TDP1 CPT -2.2%, IL-1B inflam inh -19.9, TDP1 cell noCPT inconclusive, ClpP mod -1.1% and D3 antag -9.2.
COC(=O)c1cc(CSc2nc3ccccc3[nH]2)oc1C was read as D3 ag 8.8, DT40 TDP1 CPT 14.6µM*, IL-1B inflam inh 29.2, TDP1 cell noCPT 23.1µM*, ClpP mod -1.7% and D3 antag 6.6.
`CCN(CC(=O)Nc1c(F)cccc1F)C(=O)c1cc(S(=O)(=O)N2CCOCC2)ccc1N1CCCC1` gave D3 ag 8.0, DT40 TDP1 CPT 13.8%, IL-1B inflam inh -25.4, TDP1 cell noCPT -2.5%, ClpP mod 1.3% and D3 antag 13.6.
`O=C(c1cccc2ccccc12)C1CCCN(C(=O)CCc2cnccn2)C1` (configuration not stated) gave D3 ag 12.8, DT40 TDP1 CPT inconclusive, IL-1B inflam inh 13.8, TDP1 cell noCPT 8.2µM* and D3 antag 0.8.
For COc1ccccc1C1CN(c2ccccc2)N=C1c1cccs1 (configuration not stated) the results were D3 ag -5.7, DT40 TDP1 CPT inconclusive, IL-1B inflam inh 22.3, TDP1 cell noCPT inconclusive, ClpP mod inconclusive and D3 antag 5.5.
For COc1ccc(/C=N/Nc2cc(N3CCCC3)nc(N3CCCC3)n2)cc1 the results were D3 ag 15.2, DT40 TDP1 CPT 20.6µM*, IL-1B inflam inh -90.8*, TDP1 cell noCPT 20.6µM* and D3 antag 2.1.
For CCCCSc1nc2sc3c(c2c(=O)n1-c1ccc(C)cc1)CCN(C)C3 the results were D3 ag -20.1, DT40 TDP1 CPT 16.4µM*, IL-1B inflam inh inconclusive, TDP1 cell noCPT 14.6µM*, ClpP mod 1.0% and D3 antag -7.4.
`CC(C)S(=O)(=O)c1csc(NC(=O)Nc2cccc([N+](=O)[O-])c2)c1Cl` gave D3 ag -8.4, DT40 TDP1 CPT 16.4µM*, IL-1B inflam inh -16.7, TDP1 cell noCPT 14.6µM*, ClpP mod 0.1% and D3 antag -6.4.
`Cc1ccc(N=Cc2cc3c(cc2[N+](=O)[O-])OCO3)cc1[N+](=O)[O-]` gave D3 ag 0.4, DT40 TDP1 CPT inconclusive, IL-1B inflam inh 9.8, TDP1 cell noCPT inconclusive, ClpP mod -12.3% and D3 antag -8.0.
For O=C(NC(=S)NN1CCCCC1c1cccnc1)c1ccc(Cl)cc1Cl (configuration not stated) the results were D3 ag -2.0, DT40 TDP1 CPT inconclusive, IL-1B inflam inh -14.9, TDP1 cell noCPT 25.9µM* and D3 antag 2.2.
Screening CCCS(=O)(=O)NC(=O)C1(C)CCN(C(=O)c2ccco2)C1 (configuration not stated) returned D3 ag -1.5, DT40 TDP1 CPT -1.1%, IL-1B inflam inh 20.7, TDP1 cell noCPT 0.2%, ClpP mod 0.3% and D3 antag 9.5.
`O=C(N/N=C/c1cccc(O)c1)c1ccc2c(c1)OCCO2` gave D3 ag -4.8, DT40 TDP1 CPT 1.3%, IL-1B inflam inh -11.9, TDP1 cell noCPT 3.7%, ClpP mod -0.1% and D3 antag -12.8.
`COc1ccccc1CC(=O)Nc1ccc(S(=O)(=O)N2CCOCC2)cc1` gave D3 ag 0.5, DT40 TDP1 CPT -0.3%, IL-1B inflam inh 32.5, TDP1 cell noCPT -2.7% and D3 antag -4.4.
For O=C1c2ccccc2C(=O)N1CC1CCCO1 (configuration not stated) the results were D3 ag -6.5, DT40 TDP1 CPT -3.6%, IL-1B inflam inh -18.3, TDP1 cell noCPT -10.7%, ClpP mod -1.9% and D3 antag -12.8.

Source: PubChem (National Center for Advancing Translational Sciences (NCATS))
